Assay results taken from PubChem BioAssay (Tox21).
Several values for one entry are separate records, joined by “and”; a condition that tells them apart may be missing. Equal values may be shown once. Results filed as inconclusive are left out. Where a call stands in place of a potency, no number is given. Where a structure was tested more than once in an assay, its records may differ in their call. Activity calls are given as the source filed them. The call rests on the fitted dose curve; in most records, active means well fitted activation curve with a large enough effect in the repeat runs; inconclusive means weak or mixed curves; inactive means no such curve, though single readings can be large or run the other way.

Test: qHTS assay for small molecules that induce genotoxicity in human embryonic kidney cells expressing luciferase-tagged ATAD5 (AID 651632); further: nearly all actives have a fitted effect of over 15% in size
Conditions: HEK293T ATAD5-luciferase induction, 16 h; series mostly up to 83.3 µM
Procedure, shortened: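 HEK293T cells carrying a luciferase reporter tagged to ATAD5 were exposed to compound or DMSO vehicle for 16 hr at 37C, 5% CO2. Amplite was added, and after 30 min at room temperature luciferase activity was read as a marker of ATAD5 induction.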
Potency means the concentration at half of the fitted maximal effect.

Row | SMILES | Potency
1 | Nc1ncn([C@@H]2O[C@H](CO)[C@@H](O)[C@H]2O)c(=O)n1 | inactive
2 | OC1CCCCCCCCCCC1 | inactive
3 | O=CCc1ccccc1 | inactive
4 | Nc1ccc(Cl)cc1Cl | inactive
5 | COC(=O)c1ccccc1 | inactive
6 | CCC(C)(O)CCCC(C)C (centres undefined) | inactive
7 | Cc1ncc[nH]1 | inactive
8 | CC(C)OC=O | inactive
9 | c1ccc2c(c1)c1cccc3ccc4cccc2c4c31 | inactive
10 | Brc1cc(Oc2cc(Br)c(Br)c(Br)c2Br)c(Br)c(Br)c1Br | inactive
11 | CCCCC(CC)COC(=O)c1ccc(N(C)C)cc1 (centres undefined) | inactive
12 | CC(=O)CC/C=C(\C)CCC=C(C)C | inactive
13 | O=C1c2cccc(O)c2C(=O)c2c(O)cccc21 | inactive
14 | CN(C)c1nc(N(C)C)nc(N(C)C)n1 | inactive
15 | O=C=Nc1ccc(Cc2ccc(N=C=O)cc2)cc1 | inactive
16 | CCCCOCCOCCO | inactive
17 | CC(=O)Oc1ccccc1C(=O)Nc1ncc([N+](=O)[O-])s1 | 1.33 µM (active)
18 | CN(C)CCN(Cc1cccs1)c1ccccn1 | inactive
19 | CCOCCOCCO | inactive
20 | CC(C)Oc1ccc2c(=O)c(-c3ccccc3)coc2c1 | 1.19 µM (active) and 2.66 µM (active)

Row | SMILES | Potency
21 | CC(C)=CCCC(C)CCO (centres undefined) | inactive
22 | O=S(=O)(O)c1ccc(O)cc1 | inactive
23 | Nc1ncnc2nc[nH]c12 | inactive
24 | CC(CCC(=O)O)(c1ccc(O)cc1)c1ccc(O)cc1 | inactive
25 | O=C(Nc1ccc(Cl)cc1)Nc1ccc(Cl)c(Cl)c1 | inactive
26 | O=CCCCC=O | inactive and 59 µM (active)
27 | c1ccc2c(c1)Oc1ccccc1S2 | inactive
28 | CCCCCCCCCCCO | inactive
29 | CC(C)=CCC/C(C)=C\CO | inactive
30 | C[C@]12CCC(=O)C=C1CC[C@@H]1[C@@H]2C(=O)C[C@@]2(C)[C@H]1CC[C@]2(O)C(=O)CO | inactive
31 | COc1ccc(C(=O)CC(=O)c2ccc(C(C)(C)C)cc2)cc1 | inactive
32 | Cc1ccc(C)c(O)c1C | inactive
33 | CCC(C)OC(=O)c1ccc(O)cc1 (centres undefined) | inactive
34 | C[Si](C)(C)O[Si](C)(C)C | inactive
35 | CC(C)OB(OC(C)C)OC(C)C | inactive
36 | CCCCC(CC)COP(=O)(OCC(CC)CCCC)OCC(CC)CCCC (centres undefined) | inactive
37 | CCC(C)CO (centres undefined) | inactive
38 | O=C(Nc1ccc([N+](=O)[O-])cc1Cl)c1cc(Cl)ccc1O | 75 nM (active) and inactive
39 | Cc1c(OCC(F)(F)F)ccnc1CS(=O)c1nc2ccccc2[nH]1 (centres undefined) | inactive
